Compounds with a hit are over-represented: about 2.7% of the library has one in this group of screens.
PAX8 inh HTS: lowers PAX8-driven luciferase in RMG-I cells; inhibition, % at 12.6 µM; 360,000 compounds, 1.2% hits; RMG-I TPO-luciferase reporter, SteadyGlo, 24 h; AID 652154;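 active means mean replicate inhibition at least 60% with every replicate also reaching 60%; inconclusive means only one of the two criteria is met; inactive means mean below 60% and not all replicates reaching 60%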;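 further: luciferase light reporting Pax8 driven TPO promoter activity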
GSIS activator: GLuc luminescence reporter in INS-1E cells, primary screen for activators of glucose-dependent secretion of insulin | INS-1E GLuc reporter insulin secretion, 2-3 h | activation, % at 16.6 µM | 370,000 compounds, 0.61% hits | AID 743287;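 active means lowest replicate activation of at least 40%, so every replicate reaches that level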
F508del corr: CFTR F508del correction in bronchial cells; AID 720511; CFBE cells, YFP halide quenching; stimulated with forskolin plus potentiator P3; % fluorescence drop versus neutral controls; 350,000 compounds, 0.36% hits; activity (quench increase), % at 7.58 µM;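 active means mean added fluorescence quench of at least 8% versus neutral control, with both replicates also reaching 8%; inconclusive means only one of the mean or replicate conditions met; inactive means mean below 8% and not both replicates reaching 8%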;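 further: cells transiently co-express mutant CFTR-F508del with the halide-sensitive YFP; corrector assay measuring rescue of mutant channel to the surface after 24 h compound exposure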
EWS-Fli block: inhibitors of EWS/Fli oncoprotein transcriptional activity | A673 NR0B1-luciferase reporter, viability-normalised | 350,000 compounds, 0.67% hits | inhibition, % at 12.6 µM;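 active means mean inhibition of at least 50% after viability correction, with every replicate also passing that limit; inconclusive means mean reaches 50% but only one of two replicates passes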;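 further: firefly luciferase signal divided by Alamar Blue viability fluorescence both relative to DMSO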
Env fusion inh: inhibitors of HIV Env-mediated cell fusion. 360,000 compounds, 1.1% hits. inhibition, % at 12.3 µM. HeLa-JRFL Env/CEM21 cell fusion, luciferase;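 active means mean replicate inhibition score of at least 50 and every replicate individually at or above 50; inconclusive means only one of the two criteria met; inactive means mean below 50 and not all replicates reaching 50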
PGC1a acetyl inh: modulators of PGC1a acetylation. 350,000 compounds, 0.17% hits. AID 651687. inhibition, % at 15.6 µM. U2OS PGC1a acetylation, AlphaScreen anti-acetyl-lysine; with virally co-expressed GCN5 acetyltransferase;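 active means every replicate shows inhibition of at least 40%; inconclusive means mean inhibition at least 40% but some replicate below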
Large screens that a line does not name were inactive; [ ] = dose if it differs, or a comment.

COc1ccccc1NS(=O)(=O)c1cc(C(=O)N2CCCCCC2)ccc1C	F508del corr 18 (no result: Env fusion inh)
COc1ccc(CCNC(=O)COC(=O)c2cccn2C)cc1	Env fusion inh 78
C[C@@H]1CN([C@H](C)CO)C(=O)c2cc(NC(=O)c3ccncc3)ccc2O[C@@H](C)CCCCO[C@H]1CN(C)S(=O)(=O)c1cccs1	none
COc1ccc(CCCCCCOCc2ccccc2)cc1	none
CCN(CC)C1Oc2cc3c(cc2C(c2cc(OC)c(OC)c(OC)c2)C1C)OCO3 (stereo not given)	PAX8 inh HTS inconclusive, EWS-Fli block 63.9 (no result: GSIS activator)
CCOCCOC(=O)c1[nH]c2c(c1C)C(=O)CC(c1cc(OC)c(OC)c(OC)c1)C2 (stereo not given)	none
COc1cccc(NC(=O)c2cnc(SCC(=O)NCc3ccc4c(c3)OCO4)n(C)c2=O)c1	F508del corr 8.1 (no result: Env fusion inh, PGC1a acetyl inh)
COC1=CC(=O)c2nc(Cl)ccc2C1=O	PAX8 inh HTS 106.8 (no result: PGC1a acetyl inh)
C[C@H]1CN([C@@H](C)CO)C(=O)c2cc(C3=CCCC3)cnc2O[C@@H]1CN(C)Cc1ccc(F)cc1	none (no result: PAX8 inh HTS)
Cc1ccc(-c2nc(CSCC(=O)N3CCCC3)c(C)o2)cc1	none (no result: PAX8 inh HTS, GSIS activator, F508del corr, EWS-Fli block)
CN1CCN(C(=O)c2cccc(-c3cnc4cnc(-c5ccccc5Oc5ccccc5)cn34)c2)CC1	GSIS activator 42.1 (no result: PGC1a acetyl inh)
COCC(=O)Nc1ccc2c(c1)OC[C@@H](C)N(CCC(F)(F)F)C[C@@H](C)[C@H](OC)CN(C)C2=O	none
C[C@@H]1CN([C@H](C)CO)C(=O)c2cc(-c3cccnc3)cnc2O[C@H]1CN(C)Cc1ccc(-c2ccccc2)cc1	EWS-Fli block 57 (no result: PAX8 inh HTS)
Cc1ccc(NC(C(=O)c2ccccc2)c2ccccc2)cc1 (stereo not given)	PAX8 inh HTS 80.4
C[C@H]1CN([C@@H](C)CO)S(=O)(=O)c2ccc(C#Cc3cccc(F)c3)cc2O[C@H]1CN(C)CC1CC1	PAX8 inh HTS 65
CS(=O)(=O)Nc1ccc2c(c1)[C@@H]1C[C@@H](CC(=O)NCc3ccc(Oc4ccccc4)cc3)O[C@@H](CO)[C@@H]1O2	PAX8 inh HTS 84, EWS-Fli block 55
Cn1c(/N=C/c2ccc3c(c2)OCO3)nc2ccccc21	none (no result: PAX8 inh HTS, Env fusion inh, PGC1a acetyl inh)
C[C@@H]1CN([C@H](C)CO)S(=O)(=O)c2ccc(/C=C/c3ccccc3)cc2O[C@H]1CN(C)C(=O)Nc1ccc(F)cc1	none (no result: PAX8 inh HTS)
C[C@@H]1CN([C@H](C)CO)C(=O)Cc2cc(NC(=O)Nc3cccc4ccccc34)ccc2O[C@@H]1CN(C)Cc1ccc2c(c1)OCO2	none (no result: Env fusion inh)
Cc1nnc(NC(=O)CSc2ncc(-c3ccccc3)[nH]2)s1	PGC1a acetyl inh 88
Cc1nc(C)c(C(=O)OCC(=O)NCCc2ccc(S(N)(=O)=O)cc2)s1	none (no result: PGC1a acetyl inh)
O=C(NC1CCCC1)C(c1ccc(F)cc1)N(Cc1ccccc1)C(=O)c1csnn1 (stereo not given)	none (no result: PGC1a acetyl inh)
CC(C)(C)c1ccccc1NC(=O)CN1C(=O)NC2(CCCCCC2)C1=O	F508del corr 30.0 (no result: Env fusion inh)
O=C(C[C@@H]1CC[C@@H]2[C@H](COC[C@@H](O)CN2C(=O)c2cnccn2)O1)NCc1ccc(F)cc1	none
O=C(Nc1ccccc1)c1ccc(CN2CCc3ccccc3C2)cc1	Env fusion inh 61
COCCSc1ccccc1C(=O)Nc1ccc([N+](=O)[O-])cc1OC	none
Cn1nnnc1Sc1ncnc2scc(-c3ccc(C#N)cc3)c12	PAX8 inh HTS 72
Cc1ccc(-c2nn(-c3ccccc3)cc2/C=C(\C#N)C(=O)NCc2ccccc2)cc1	none (no result: F508del corr, EWS-Fli block, PGC1a acetyl inh)
CCCC#Cc1cnc2c(c1)C(=O)N([C@@H](C)CO)C[C@@H](C)[C@H](CN(C)C(=O)Nc1ccccc1OC)O2	none (no result: PAX8 inh HTS)
CCOc1ccc(C(=O)C(CCC(CN(C)C)C(=O)c2ccc(OCC)cc2)CN(C)C)cc1 (stereo not given)	PAX8 inh HTS 112 (no result: F508del corr, EWS-Fli block, PGC1a acetyl inh)
CC(=NNC(=S)N1CCCCC1)c1ccccn1	none (no result: PGC1a acetyl inh)
c1ccc(Oc2ccc(-c3cc(NCCc4cccnc4)n4nccc4n3)cc2)cc1	none (no result: PGC1a acetyl inh)
COCC(=O)Nc1ccc2c(c1)[C@@H]1C[C@H](CC(=O)N3CCOCC3)O[C@@H](CO)[C@@H]1O2	none
Cc1cc2c(cc1C)CSC(c1c(O)ccc3ccccc13)SC2	GSIS activator 185.2 (no result: F508del corr, EWS-Fli block)
C[C@@H]1CN([C@H](C)CO)C(=O)c2cc(NC(=O)Nc3ccc(F)cc3)ccc2O[C@@H]1CN(C)Cc1ccc(-c2ccccc2)cc1	EWS-Fli block 64 (no result: PAX8 inh HTS)
COc1ccc(-c2cc(=O)oc3c(C)c(O)ccc23)cc1	Env fusion inh 72
CO[C@@H]1CN(C)C(=O)c2cc(NC(=O)C3CC3)ccc2OC[C@@H](C)N(C(=O)C2CCCCC2)C[C@H]1C	none (no result: PAX8 inh HTS, Env fusion inh)
COC(=O)[C@]12CCCCC=C1N(Cc1ccccc1)C(=O)[C@H](CC(=O)N1CCN(C(=O)c3ccco3)CC1)C2	PAX8 inh HTS 81.4 (no result: PGC1a acetyl inh)
C/C(=N\NC(=O)c1cc2ccccc2cc1O)c1ccccn1	Env fusion inh 59.0 (no result: EWS-Fli block, PGC1a acetyl inh)
Cc1noc(/C=C/c2ccco2)c1S(=O)(=O)N1CCC(C(=O)NC(C)c2ccccc2)CC1 (stereo not given)	PAX8 inh HTS 93.6 (no result: PGC1a acetyl inh)
O=C(Nc1cccnc1)c1ccc(CN2CCc3ccccc3C2)cc1	Env fusion inh 54 (no result: GSIS activator, F508del corr, EWS-Fli block)
CCOC(=O)N1CCN(c2c(NCc3ccc(Cl)cc3)c(=O)c2=O)CC1	EWS-Fli block 52.3
CC(C)(O)C#Cc1ccc([C@@H]2C[C@H]3CN(c4ccccc4)C(=O)[C@]34CCCN24)s1	PAX8 inh HTS inconclusive (no result: PGC1a acetyl inh)
NC(=O)c1ccc(Sc2nnc(-c3cccs3)n2CC2CCCO2)c([N+](=O)[O-])c1 (stereo not given)	EWS-Fli block 75.2 (no result: F508del corr)
Cc1ccc(S(=O)(=O)Nc2ccc3c(c2)C(=O)N([C@@H](C)CO)C[C@H](C)[C@@H](CN(C)S(=O)(=O)c2ccc(Cl)cc2)OCCCC[C@@H](C)O3)cc1	none
COc1ccc(C(=O)Nc2ccc3[nH]c(-c4cccc(OC)c4)cc(=O)c3c2)cc1	EWS-Fli block 57 (no result: PGC1a acetyl inh)
O=C(C[C@@H]1CC[C@@H](NC(=O)Nc2ccc(C(F)(F)F)cc2)[C@@H](CO)O1)NCCN1CCCC1	none
C[C@@H]1CN([C@@H](C)CO)C(=O)c2c(c3ccccc3n2C)-c2ccccc2CO[C@H]1CN(C)C(=O)Nc1ccc2c(c1)OCO2	PAX8 inh HTS 97
